Measurements from PubChem BioAssay (NCATS).
Results filed as inconclusive are left out. Activity calls are given as the source filed them. Calls follow the shape of the dose curve; as a rule, active = well fitted inhibition curve with a large enough effect; inconclusive = small, poorly fitted or top-dose-only effect; inactive = flat fitted curve, though single readings scatter.

Legend:
[1] = qHTS for identification of novel therapeutic agents for treatment of microphthalmiaassociated transcription factor (MiT) renal cell carcinoma (RCC) (AID 1963991); details: CellTiter-Glo, 48 h, stronger effect = lower value;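 also: curves scaled with 100% = DMSO viability and 0% = empty wells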
In short: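 UOK109/UOK124/UOK145 (TFE3 fusions, three partners); 500 cells/well; MIPE v4.0, 1912 cpds, 11 conc.; 48 h, 37 C; CellTiter-Glo, 15 min RT; lum. Norm.: DMSO 100%, empty 0%.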

[2] = qHTS profiling for inhibitors of Plasmodium falciparum proliferation (AID 504749); also: nearly all actives have a fitted effect of over 60% in size; also: potency is read from the fitted curve at half-maximal effect;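 as to activity, negative = inhibition: 0% = DMSO vehicle and full inhibition = artemisinin control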; details: P. falciparum in erythrocytes, SYBR Green DNA, 72 h
In short: (§1)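 Fluorescence of SYBR Green-bound parasite DNA, read at 485/535 nm, served as the growth measure. Infected erythrocytes were cultured with compound 72 h; artemisinin (0.29 uM) and DMSO wells defined the normalization range.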

[3] = tested on: 3D7; test: as above; details: P. falciparum in erythrocytes, SYBR Green DNA, 72 h; series mostly up to 28.7 µM
In short: as §1

[4] = tested on: 7G8; test: as above; details: P. falciparum in erythrocytes, SYBR Green DNA, 72 h; series mostly up to 28.7 µM
In short: as §1

[5] = tested on: AA1029; test: as above; details: P. falciparum in erythrocytes, SYBR Green DNA, 72 h; series mostly up to 28.7 µM
In short: as §1

[6] = tested on: AS120; test: as above; details: P. falciparum in erythrocytes, SYBR Green DNA, 72 h; series mostly up to 28.7 µM
In short: as §1

[7] = tested on: ATS189; test: as above; details: P. falciparum in erythrocytes, SYBR Green DNA, 72 h; series mostly up to 28.7 µM
In short: as §1

[8] = tested on: ATS95; test: as above; details: P. falciparum in erythrocytes, SYBR Green DNA, 72 h; series mostly up to 28.7 µM
In short: as §1

[9] = tested on: C2A; test: as above; details: P. falciparum in erythrocytes, SYBR Green DNA, 72 h; series mostly up to 28.7 µM
In short: as §1

[10] = tested on: CP185; test: as above; details: P. falciparum in erythrocytes, SYBR Green DNA, 72 h; series mostly up to 28.7 µM
In short: as §1

[11] = TFE3-RCC UOK109 viability, measured here: UOK109 Z-AUC
[12] = TFE3-RCC viability, measured here: UOK124 Z-AUC
[13] = TFE3-RCC viability, measured here: UOK145 Z-AUC
[14] = at 28.7 µM (top of the series), parasite line A
[15] = at 28.7 µM (top of the series), parasite line B
[16] = at 12.8 µM (top of the series), parasite line A
[17] = at 12.8 µM (top of the series), parasite line B

NC(=O)OCC(COC(N)=O)c1ccccc1
inactive: activity, negative = inhibition [2, 14] 12.4% | activity, negative = inhibition [2, 15] 14.7% | Potency [3] | Potency [4] | Potency [5] | Potency [6] | Potency [7] | Potency [8] | Potency [9] | Potency [10]
0.566: z-score [1, 12]
-0.0858: z-score [1, 13]
0.961: z-score [1, 11]

COc1ccccc1OCCNCC(O)COc1cccc2[nH]c3ccccc3c12 (configuration not stated)
0.302: z-score [1, 12]
0.158: z-score [1, 13]
0.499: z-score [1, 11]
active: Potency [4] 8910 nM | Potency [5] 8910 nM | Potency [6] 3980 nM | Potency [8] 12600 nM | Potency [9] 10000 nM

CS(=O)(=O)Nc1ccc([N+](=O)[O-])cc1Oc1ccccc1
0.487: z-score [1, 13]
1.08: z-score [1, 11]
0.234: z-score [1, 12]
inactive: activity, negative = inhibition [2, 16] 15.2% | activity, negative = inhibition [2, 17] 9.68% | Potency [3] | Potency [4] | Potency [5] | Potency [6] | Potency [7] | Potency [8] | Potency [9] | Potency [10]

NC(=O)NO
inactive: activity, negative = inhibition [2, 14] 16% | activity, negative = inhibition [2, 15] 12.9% | Potency [3] | Potency [4] | Potency [5] | Potency [6] | Potency [7] | Potency [8] | Potency [9] | Potency [10]

CN(C)c1nc(N(C)C)nc(N(C)C)n1
inactive: activity, negative = inhibition [2, 16] 7.93% | activity, negative = inhibition [2, 17] -1.03% | Potency [3] | Potency [4] | Potency [5] | Potency [6] | Potency [7] | Potency [8] | Potency [9] | Potency [10]

Clc1ccc2nsnc2c1NC1=NCCN1
inactive: activity, negative = inhibition [2, 14] 6.78% | activity, negative = inhibition [2, 15] -11.1% | Potency [3] | Potency [4] | Potency [5] | Potency [6] | Potency [7] | Potency [8] | Potency [9] | Potency [10]

Clc1ccc2c(c1)C(N1CCNCC1)=Nc1ccccc1O2
0.445: z-score [1, 12]
0.654: z-score [1, 13]
0.826: z-score [1, 11]
inactive: activity, negative = inhibition [2, 14] -18.9% | Potency [3] | Potency [9] | Potency [10]

CC(C)Cc1ccc(C(C)C(=O)O)cc1 (configuration not stated)
0.767: z-score [1, 11]
0.507: z-score [1, 13]
0.849: z-score [1, 12]
inactive: activity, negative = inhibition [2, 14] 5.92% | activity, negative = inhibition [2, 15] 6.46% | Potency [3] | Potency [4] | Potency [5] | Potency [6] | Potency [7] | Potency [8] | Potency [9] | Potency [10]

NCCc1cnc[nH]1
-0.102: z-score [1, 11]
0.389: z-score [1, 13]
0.743: z-score [1, 12]
inactive: activity, negative = inhibition [2, 14] 7.72% | activity, negative = inhibition [2, 15] 10.7% | Potency [4] | Potency [5] | Potency [6] | Potency [7] | Potency [9] | Potency [10]

CCCNCC(O)COc1ccccc1C(=O)CCc1ccccc1 (configuration not stated)
active: Potency ([2]; parasite line A) 1000 nM | Potency ([2]; parasite line B) 355 nM | Potency [3] 2000 nM | Potency [4] 251 nM | Potency [5] 631 nM | Potency [6] 316 nM | Potency [7] 891 nM | Potency [8] 631 nM | Potency [9] 1780 nM | Potency [10] 1260 nM

Cc1cn([C@H]2C[C@H](N=[N+]=[N-])[C@@H](CO)O2)c(=O)[nH]c1=O
inactive: activity, negative = inhibition [2, 14] -7.84% | activity, negative = inhibition [2, 15] 9.23% | Potency [3] | Potency [4] | Potency [5] | Potency [6] | Potency [7] | Potency [8] | Potency [9] | Potency [10]

O=c1c(-c2ccc(O)cc2)coc2cc(O)cc(O)c12
inactive: activity, negative = inhibition [2, 14] -2.63% | activity, negative = inhibition [2, 15] -14.6% | Potency [3] | Potency [4] | Potency [5] | Potency [6] | Potency [7] | Potency [8] | Potency [9] | Potency [10]

CC#C[C@]1(O)CC[C@H]2[C@@H]3CCC4=CC(=O)CCC4=C3[C@@H](c3ccc(N(C)C)cc3)C[C@@]21C
active: Potency ([2]; parasite line A) 8910 nM | Potency ([2]; parasite line B) 8910 nM | Potency [3] 8910 nM | Potency [4] 2820 nM | Potency [5] 12600 nM | Potency [6] 7080 nM

CN(C)C(=N)N=C(N)N
0.797: z-score [1, 11]
1.58: z-score [1, 12]
0.981: z-score [1, 13]
inactive: activity, negative = inhibition [2, 16] 11.7% | activity, negative = inhibition [2, 17] 23.8% | Potency [3] | Potency [4] | Potency [5] | Potency [7] | Potency [8] | Potency [9] | Potency [10]

Nc1nnc(-c2cccc(Cl)c2Cl)c(N)n1
inactive: activity, negative = inhibition [2, 14] -17% | activity, negative = inhibition [2, 15] -20% | Potency [3] | Potency [4] | Potency [5] | Potency [6] | Potency [7] | Potency [8] | Potency [9] | Potency [10]

Cc1cc(C(C)(C)C)cc(C)c1CC1=NCCN1
inactive: activity, negative = inhibition [2, 16] -3.52% | activity, negative = inhibition [2, 17] -6.56% | Potency [3] | Potency [4] | Potency [5] | Potency [6] | Potency [7] | Potency [8] | Potency [9] | Potency [10]

COc1ccc(CCN(C)CCCC(C#N)(c2ccc(OC)c(OC)c2)C(C)C)cc1OC (configuration not stated)
inactive: activity, negative = inhibition [2, 14] 7.01% | activity, negative = inhibition [2, 15] 8.01% | Potency [3] | Potency [6] | Potency [7] | Potency [8] | Potency [9] | Potency [10]
0.393: z-score [1, 12]
0.794: z-score [1, 11]
0.327: z-score [1, 13]

CCOC(=O)C(C)(C)Oc1ccc(Cl)cc1
0.606: z-score [1, 13]
-1.29: z-score [1, 11]
0.307: z-score [1, 12]
inactive: activity, negative = inhibition [2, 14] 5.66% | activity, negative = inhibition [2, 15] 12.1% | Potency [3] | Potency [4] | Potency [5] | Potency [6] | Potency [7] | Potency [8] | Potency [9] | Potency [10]
